# JMJD2E inh: inhibitors of human JMJD2E histone demethylase; JMJD2E catalytic domain, FDH-coupled NADH fluorescence (FDH is formaldehyde dehydrogenase); Potency, µM (top dose mostly 57.1 µM), hits mostly inhibitors; 1.6% of 230,000 active; active means well fitted inhibition curve with a large enough effect, not every such curve was filed as active; inconclusive means small, poorly fitted or top-dose-only effect, or another doubt; inactive means no such curve, though single readings can be large or run the other way; further: nearly all actives have a fitted effect of over 50% in size
# HPGD inh: blocks human HPGD enzyme activity; P15428; purified HPGD, NADH fluorescence kinetic, PGE2 substrate; Potency, µM, most hits filed as inhibitors; 4.3% of 150,000 active; AID 894; active means well fitted inhibition curve with a large enough effect, not every such curve was filed as active; inconclusive means small, poorly fitted or top-dose-only effect, or another doubt; inactive means no such curve, though single readings can be large or run the other way
#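 20 nM HPGD preincubated 15 min at room temperature with compound in 50 mM Tris-HCl pH 8, 0.01% Tween 20. Started with 1 mM NAD+ and 30 uM prostaglandin E2; NADH fluorescence (360/450 nm) read 5 times over 30-s intervals, last minus first.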
# ALDH1A1 inh: inhibitors of human aldehyde dehydrogenase 1A1. 7.3% of 220,000 active. Potency, µM (series often up to 75.3 µM), usual class: inhibitors. AID 1030. Purified ALDH1A1, NADH fluorescence, propionaldehyde substrate; active means well fitted inhibition curve with a large enough effect, not every such curve was filed as active; inconclusive means small, poorly fitted or top-dose-only effect, or another doubt; inactive means no such curve, though single readings can be large or run the other way
# HTT cytoprotect: cytoprotection in Huntington HTT-Q103 PC12 cell model; PC12 HTT-Q103 induced, cytoprotection, ATP luminescence, 40 h; 0.14% of 230,000 active; AID 1471; Potency, µM (top dose mostly 56.4 µM), usual class: activators; further: nearly all actives have a fitted effect of over 45% in size
#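 Quantitative HTS on tebufenozide-induced (100 nM) PC12 cells expressing HTTQ103 exon 1–GFP; compounds tested as a concentration series; survival measured via cellular ATP.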
# HttQ103 aggreg: inhibitors of mutant huntingtin aggregate formation in PC12 cells. 1.1% of 220,000 active. PC12 HttQ103-GFP aggregates, Acumen cytometry, 40 h. AID 1688. Potency, µM (highest dose often 46.1 µM), hits mostly inhibitors; further: nearly all actives have a fitted effect of over 60% in size
#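 Huntingtin Q103 exon 1–GFP aggregates in induced PC12 cells (100 nM tebufenozide) were quantified by cytometry from lysates, with compounds dosed in titration.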
# CBFb-RUNX1 inh: CBF-beta/RUNX1 interaction disruption; Q01196+Q13951; AlphaScreen CBFb-His/RUNX1-biotin binding, biochemical; Potency, µM (doses to about 59.8 µM), actives largely listed as inhibitors; 230,000 tested, under 10 active; AID 1477
# Target sequence (Q01196 whole entry, looked up): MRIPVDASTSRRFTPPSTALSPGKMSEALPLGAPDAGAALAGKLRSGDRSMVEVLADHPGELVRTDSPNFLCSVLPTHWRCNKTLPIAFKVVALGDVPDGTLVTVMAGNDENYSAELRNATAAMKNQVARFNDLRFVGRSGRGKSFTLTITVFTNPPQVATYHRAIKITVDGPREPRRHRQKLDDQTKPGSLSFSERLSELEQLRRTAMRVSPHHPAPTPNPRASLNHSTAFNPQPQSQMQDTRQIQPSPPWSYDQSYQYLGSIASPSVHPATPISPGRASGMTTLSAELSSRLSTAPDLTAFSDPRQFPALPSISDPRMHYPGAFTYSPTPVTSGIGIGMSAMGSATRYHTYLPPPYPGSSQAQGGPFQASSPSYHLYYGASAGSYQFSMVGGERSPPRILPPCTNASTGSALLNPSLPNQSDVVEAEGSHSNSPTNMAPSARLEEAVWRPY
# Target sequence (Q13951 whole entry, looked up): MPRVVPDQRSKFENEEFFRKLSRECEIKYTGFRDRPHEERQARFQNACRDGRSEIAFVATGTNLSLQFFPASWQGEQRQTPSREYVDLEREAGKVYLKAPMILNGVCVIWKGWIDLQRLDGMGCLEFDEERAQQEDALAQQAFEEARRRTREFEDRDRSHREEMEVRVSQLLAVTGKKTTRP
#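 His-tagged CBF-beta and biotinylated RUNX1 (30 nM each) were premixed 20 min at room temperature, exposed to compound for 15 min, then given nickel-chelate and streptavidin AlphaScreen beads (50 ng each). After 90 min, AlphaScreen signal was read.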
# A number is an active result; 0 = inactive; ? = inconclusive; - = no result given; ! = not active in a repeat; [ ] = dose if it differs, or a comment. In the library only some 9.8% were active in any assay of this set; here they are far more common. Unless noted, the call rests on the fitted dose curve; in most records, active means well fitted curve in the direction sought with a large enough effect; inconclusive means small, poorly fitted or top-dose-only effect, or another doubt; inactive means no such curve, though single readings can be large; an effect the other way counts as inactive or inconclusive.
SMILES,JMJD2E inh,HPGD inh,ALDH1A1 inh,HTT cytoprotect,HttQ103 aggreg,CBFb-RUNX1 inh
O=C(c1cc2c(cc1Br)OCCCO2)N1CCCCC1,0,2.2µM,0,0[10 µM],0,0
N#CC1(c2ccccc2)CCCN1C(=O)c1ccccc1Br (centres undefined),0,0,0,0[10 µM],0,0
Cc1ccccc1NC(=O)C1c2cccc[n+]2CC(=O)N1c1c(C)cccc1C (centres undefined),?,0,11µM,0,0,0
O=C(Nc1ccc(F)c(Cl)c1)c1ccc2c(=O)n3c(nc2c1)CCCCC3,0,-,25µM,0,0,0
CCCC(=O)NC(=S)Nc1ccc(Cl)cn1,0,0,25µM,0,0,0
Cc1ccc(NC(=O)Nc2cc(Cl)ccc2C2COC(=O)C2=N)cc1 (centres undefined),0,-,7.5µM,0[10 µM],0,0
CNc1cc(N2CCCCCC2)ccc1[N+](=O)[O-],0,?,10µM,0,0,0
CCOc1ccc(C(=O)CCNC(Cc2cnc[nH]2)C(=O)O)cc1 (centres undefined),0,0,1.6µM,0,0,0
COc1ccc(CCN2C(=S)NC3CC2(C)Oc2ccc([N+](=O)[O-])cc23)cc1OC (centres undefined),0,0,0,0,10µM,0
COc1cccc(C2NC(=S)NC3=C2CCc2ccccc23)c1 (centres undefined),0,-,0.22µM,0[10 µM],0,0
COC(=O)CNC(c1ccccc1)c1cc(Br)ccc1NC(C)=O (centres undefined),0,-,0,3.2µM,0[9.22 µM],0
Cn1c(=O)c(NCCc2ccccc2)c2c3c(cccc31)C(=O)c1ccccc1-2,0,0,0,0,10µM,?
O=C(CN1CCCC1)NCC12CC3CC(CC(C3)C1)C2,0,0,?,0[0.074 µM],0,0
COc1cccc(Nc2ncc3nc(-c4ccc(F)cc4)c(=O)n(CCC#N)c3n2)c1,-,0,0,0,-,-
CC(=Nc1ccccc1)C1=C(O)CC(C)(C)CC1=O,0,-,0,0,0,0
COc1ccc(/C=C/C(=O)O)cc1S(=O)(=O)NCC1CCCO1 (centres undefined),0,-,-,0[10 µM],0[9.22 µM],0
CCCCOc1ccc(C(=O)N2CCCC2)cc1,0,2.2µM,?,0,0,0
COc1ccc(NC(=O)CC2C(=O)N(c3ccc(Cl)cc3)C(=S)N2CCc2ccncc2)cc1 (centres undefined),0,0,0,0,0,0
Cc1ccc(S(=O)(=O)N(C)c2ccc(C(=O)N3CCc4ccccc4C3)cc2)cc1,0,-,0,0,?,0
CCc1ccc(OCC(=O)N/N=C(\C)c2ccc(-n3ccnc3)cc2)cc1,0,-,0,0[10 µM],?,0
S=c1[nH]nc(-c2ccco2)n1/N=C/C=C/c1ccccc1,0,14µM,?,0,0,0
COc1ccc2nc(/C=N/NC(=O)CCCCCNC(=O)OC(C)(C)C)ccc2c1,?,-,-,0[10 µM],0[9.22 µM],0
CCOc1ccccc1OCc1nn2c(COc3ccccc3)nnc2s1,0,11µM,7.9µM,0,0,0
Cc1ccc2[nH]c3c(c2c1)CN(C(=O)CN1c2ccc(F)cc2CCC1C)CC3 (centres undefined),0,?,?,0,0,?
Cc1ccc(C(NC(=O)N2CC(C)OC(C)C2)C(Cl)Cl)cc1F (centres undefined),0,0,10µM,0[10 µM],?,0
SMILES,JMJD2E inh,HPGD inh,ALDH1A1 inh,HTT cytoprotect,HttQ103 aggreg,CBFb-RUNX1 inh
NC(=O)SCC(=O)Nc1ccc(Cl)cc1,0,4.5µM,?,0,0,0
COC(=O)C1=C(C)NC(=O)/C1=C\c1cc(C)n(-c2ccccc2C)c1C,?,0,?,0,0[9.22 µM],0
O=S(=O)(CCc1ccccc1)c1nnnn1-c1ccc(F)cc1Br,0,0,0,0,-,0
COc1ccc(C(=O)CCc2nc3ccccc3s2)cc1,0,0,?,0[10 µM],0,0
COC(=O)c1ccc(C(NC(=O)OCc2ccccc2)/C(F)=C/[C@@H](C)C(=O)NCCN2CCOCC2)cc1 (some centres undefined),0,0,0,0,-,0
CN(C)/C=C/C(=O)c1ccccc1,0,-,-,0[10 µM],0[9.22 µM],0
O=c1[nH]c(-[n+]2ccccc2)c(/C=N/NC([S-])=Nc2ccccc2)s1,0,-,20µM,0[10 µM],0[9.22 µM],0
Cc1ccc(NC(=O)COC(=O)Cc2csc(-c3cccc(F)c3)n2)cc1C,0,0,11µM,0[10 µM],0,0
C=CCn1c(SCC(=O)N2CCOCC2)nc(O)cc1=O,0,0,0,0,?,0
COc1ccccc1CNC(=O)CSc1ccsc1[N+](=O)[O-],0,-,0,?,0,0
CC(C)C[C@@H](CC(=O)N[C@H](CC(=O)N[C@@H]1CCNC[C@H]1C(=O)N[C@H](CC(=O)N[C@@H](CCC(=O)O)CC(=O)O)CC(C)C)C(C)C)NC(=O)[C@@H]1CCCC[C@H]1N,0,0,?,0[1.9 µM],-,0
Cc1cc[n+](-c2[nH]c(=O)sc2/C=N/NC([S-])=Nc2ccccc2)cc1,0,0,25µM,0[10 µM],0,0
COc1ccc(C(=O)Nc2ccccc2C(=O)N/N=C/c2ccncc2)cc1OC,0,-,-,0[10 µM],0[9.22 µM],0
CC1CCCCN1CC(=O)Nc1ccc(Oc2ccccc2)cc1 (centres undefined),0,?,0,0,0,0
COc1ccc(Cn2c(-c3ccc(C)cc3)c[n+]3ccccc23)cc1,0,0,0,0[1.9 µM],8.9µM,0
CCc1ccc(/C=C/C(=O)c2c(C)cc(C)[nH]c2=O)cc1,0,0,0,0[10 µM],25.1µM,0
Cc1cccc(OCC(=O)Nc2ccccc2C(F)(F)F)c1,0,18µM,0,0[10 µM],0,0
COc1ccc(CCNC(=O)c2ccc(-c3cccc([N+](=O)[O-])c3)o2)cc1OC,0,-,13µM,0,0[9.22 µM],0
COc1ccc(C2NC(=S)N(c3ccccc3)C(C)=C2C(=O)Nc2ccccc2)cc1 (centres undefined),0,0,2µM,0,0,0
COc1cc(S(C)=O)ccc1-c1nc2ncccc2[nH]1 (centres undefined),?,?,?,0,0,0
CCOC(=O)C1=C(C)NC(=O)NC1/C(C)=C/c1ccccc1 (centres undefined),0,0,0,0,0,0
Cc1ccc(-n2c(-c3cccc(C)c3)n[nH]c2=S)cc1,0,22µM,0,0,0,0
O=S(=O)(NCCNC/C=C/c1ccc(Br)cc1)c1cccc2cnccc12,0,0,22µM!,0,-,0
O=C(NNC(=O)c1cccc(Br)c1)Nc1ccc(Cl)cc1,0,-,0,0,0,0
Cc1ccc(Nc2c([N+](=O)[O-])cc(C(=O)N3CC(=O)Nc4ccccc43)cc2[N+](=O)[O-])c(C)c1,0,16µM,0,0,0,?
COc1ccc(-c2csc(NNC3=NCCCCC3)n2)cc1,0,-,12.6µM,0[10 µM],0,0
CC(C)Nc1nnc(SCC(=O)Nc2ccc3c(c2)C(=O)c2ccccc2C3=O)s1,0,0,7.9µM,-,?,0
COCCNC(=O)COC(=O)c1ccc(OCC(=O)Nc2ccccc2OC)c(OC)c1,0,-,0,0,0,0
Cc1cccc(NC(=O)c2cc(Cl)nc3ccccc23)n1,0,-,?,0[10 µM],0[9.22 µM],0
COC(=O)c1ccccc1,-,0,0,0,-,0
